# Laboratory results as given in PubChem BioAssay.
# Activity calls are given as the source filed them.
# What was measured:
# [1] = tested on: Human papillomavirus type 1a protein E7 (residues 44-93); test: HPV1a E7 fragment binders on microarrays, primary screen, biochemical, small-molecule microarray, residues 44-93, 635 nm fluorescence (AID 1108); details: small-molecule microarray binding, fluorescence 635 nm; higher = more signal;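 note: E7 fragment applied at 1 µg/mL in TBST for 1 h at 4 C; score combines spot fluorescence with its signal to noise ratio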
# [2] = modulators of HCV replicon luciferase signal, primary screen, HCV replication inhibitor project, Huh7 cells, luciferase reporter (AID 1109); details: 48 h, higher = more signal;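 note: huh7 hepatoma cells harbouring a luciferase neomycin HCV replicon reporter; luciferase luminescence as measure of HCV replicon replication; test concentration not given here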
# [3] = target: Left-right determination factor 2 (Homo sapiens) (UniProt O00292); test: LEFTY2 binders on small-molecule microarrays, primary screen, biochemical, small-molecule microarray, 635 nm fluorescence scan (AID 1110); details: LEFTY2 binding, higher = more signal
# Sequence of Left-right determination factor 2 (Homo sapiens) (O00292 whole entry, looked up): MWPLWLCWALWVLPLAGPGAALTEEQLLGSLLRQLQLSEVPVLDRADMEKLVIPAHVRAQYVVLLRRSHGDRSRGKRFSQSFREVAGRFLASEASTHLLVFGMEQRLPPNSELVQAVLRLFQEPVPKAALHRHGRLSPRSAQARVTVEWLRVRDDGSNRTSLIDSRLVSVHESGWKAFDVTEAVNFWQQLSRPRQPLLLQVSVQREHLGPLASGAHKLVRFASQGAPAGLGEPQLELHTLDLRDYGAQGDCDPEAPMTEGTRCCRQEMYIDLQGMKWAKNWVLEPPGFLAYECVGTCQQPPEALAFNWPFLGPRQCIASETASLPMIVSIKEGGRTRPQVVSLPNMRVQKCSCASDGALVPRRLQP
# [4] = target: Calmodulin-1 (Homo sapiens) (UniProt P0DP23); test: CALM1 binders on microarrays, EGTA buffer, profiling panel, biochemical, small-molecule microarray, Cy5-labelled CALM1 (AID 1111); details: Cy5-CALM1 binding fluorescence, higher = more signal;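 note: labelled calmodulin applied in Tris saline Tween buffer holding calcium plus EGTA and DTT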
# [5] = target: Calmodulin-1 (Homo sapiens) (UniProt P0DP23); test: calcium-bound CALM1 binders on microarrays, profiling panel, artefact control for SMM control-protein annotation, biochemical, small-molecule microarray, Cy5-labelled CALM1, plus calcium (AID 1112); details: Cy5-CALM1 binding fluorescence, higher = more signal;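 note: score merges spot fluorescence with signal to noise from triplicate slides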
# [6] = small-molecule microarray binders of probe aWnt5a, primary screen, biochemical, biotinylated probe, 635/667 nm fluorescence (AID 1113); details: higher = more signal;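 note: score merges 667 nm fluorescence intensity with signal-to-noise per printed feature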
# [7] = small-molecule microarray binders of probe aShh, primary screen, biochemical, biotinylated probe, 635/667 nm fluorescence (AID 1114); details: higher = more signal;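 note: probe is biotin-labelled aShh protein from a stem cell growth factor screen; measures binding of labelled protein to compounds printed on the slide; score merges feature fluorescence at 667 nm with signal-to-noise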
# [8] = small-molecule microarray binders of probe aNog, primary screen, biochemical, biotinylated probe, 635/667 nm fluorescence (AID 1115); details: higher = more signal;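 note: probe is biotinylated aNog protein used at 0.15 µg/mL for 1 h at 4 C; z-score combines 667 nm fluorescence of each spot with its signal to noise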
# [9] = target: Torsin-1A-interacting protein 1 (Homo sapiens) (UniProt Q5JTV8); test: LAP1 binders from COS7 cell lysate, primary screen, small-molecule microarray, 635/667 nm fluorescence (AID 1116); details: COS7-hLAP1 lysate binding, 635 nm fluorescence, higher = more signal
# Sequence of Torsin-1A-interacting protein 1 (Homo sapiens) (Q5JTV8 whole entry, looked up): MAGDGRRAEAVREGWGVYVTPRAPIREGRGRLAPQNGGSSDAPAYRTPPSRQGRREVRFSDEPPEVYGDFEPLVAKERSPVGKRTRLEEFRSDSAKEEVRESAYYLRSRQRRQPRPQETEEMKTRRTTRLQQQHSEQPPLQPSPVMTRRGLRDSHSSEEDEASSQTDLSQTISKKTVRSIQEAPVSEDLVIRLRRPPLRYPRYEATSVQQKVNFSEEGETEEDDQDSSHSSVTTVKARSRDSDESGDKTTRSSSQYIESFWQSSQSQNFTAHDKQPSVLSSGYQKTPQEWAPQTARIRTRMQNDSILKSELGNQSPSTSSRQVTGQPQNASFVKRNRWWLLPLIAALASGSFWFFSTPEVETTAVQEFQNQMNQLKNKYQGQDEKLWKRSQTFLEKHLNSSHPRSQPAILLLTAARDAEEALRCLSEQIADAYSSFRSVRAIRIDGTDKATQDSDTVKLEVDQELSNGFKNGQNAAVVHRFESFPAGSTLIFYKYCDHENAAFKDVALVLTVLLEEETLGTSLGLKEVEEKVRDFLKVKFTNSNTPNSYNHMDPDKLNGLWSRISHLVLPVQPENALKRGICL
# [10] = target: Alpha-bungarotoxin (Bungarus multicinctus) (UniProt P60615); test: alpha-bungarotoxin binders on microarray, profiling panel, artefact control for SMM control protein annotation, biochemical, small-molecule microarray, Alexa647 label, 635/667 nm fluorescence (AID 1117); details: alpha-BTX-A647 binding fluorescence, higher = more signal
# Sequence of Alpha-bungarotoxin (Bungarus multicinctus) (P60615 whole entry, looked up): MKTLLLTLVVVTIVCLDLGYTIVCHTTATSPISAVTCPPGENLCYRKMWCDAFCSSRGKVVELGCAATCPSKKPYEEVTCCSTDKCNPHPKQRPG
# [11] = target: Albumin (Bos taurus) (UniProt P02769); test: bovine serum albumin binders on microarray, profiling panel, artefact control for SMM control protein annotation, biochemical, small-molecule microarray, Alexa647 label, 635/667 nm fluorescence (AID 1118); details: BSA-A647 binding, fluorescence 635 nm, higher = more signal;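 note: score merges 667 nm emission intensity and signal-to-noise per printed compound spot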
# Sequence of Albumin (Bos taurus) (P02769 whole entry, looked up): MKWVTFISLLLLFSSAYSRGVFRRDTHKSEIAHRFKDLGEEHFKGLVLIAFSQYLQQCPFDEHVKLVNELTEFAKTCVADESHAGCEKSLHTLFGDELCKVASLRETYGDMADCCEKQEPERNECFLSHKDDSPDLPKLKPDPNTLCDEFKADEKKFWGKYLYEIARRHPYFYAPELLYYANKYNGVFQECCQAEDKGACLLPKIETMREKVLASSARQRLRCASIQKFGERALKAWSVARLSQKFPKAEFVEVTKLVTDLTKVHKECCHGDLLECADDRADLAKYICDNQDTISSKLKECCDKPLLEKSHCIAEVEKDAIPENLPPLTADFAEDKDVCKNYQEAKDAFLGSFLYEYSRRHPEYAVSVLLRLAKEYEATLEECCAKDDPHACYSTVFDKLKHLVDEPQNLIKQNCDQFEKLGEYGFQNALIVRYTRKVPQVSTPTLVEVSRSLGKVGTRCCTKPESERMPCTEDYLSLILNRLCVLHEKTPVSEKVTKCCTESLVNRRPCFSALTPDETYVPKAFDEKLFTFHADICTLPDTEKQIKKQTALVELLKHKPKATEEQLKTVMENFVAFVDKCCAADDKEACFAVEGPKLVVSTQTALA
# [12] = small-molecule microarray binders of probe aXIP, primary screen, biochemical, NeuroSMM set, 635/667 nm fluorescence (AID 1119); details: higher = more signal, called active from +8 up or from −8 down;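 note: probe is the protein aXip251-270 applied at 1 µg/mL to compound-printed slides; binding of probe to printed compounds measured as 667 nm fluorescence plus signal to noise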
# [13] = small-molecule binders of probe aNOTCH3, primary screen, biochemical, small-molecule microarray, 635/667 nm fluorescence (AID 1120); details: higher = more signal;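 note: probe is a biotin-tagged antibody raised against NOTCH3 rather than NOTCH3 protein; score merges spot fluorescence near 667 nm with spot signal to noise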
# [14] = small-molecule binders of probe aNOTCH2, primary screen, biochemical, small-molecule microarray, 635/667 nm fluorescence (AID 1121); details: higher = more signal;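 note: score merges feature fluorescence read at 667 nm with its signal to noise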
# [15] = target: Carbonic anhydrase 2 (Homo sapiens) (UniProt P00918); test: CAII small-molecule binders, profiling panel, biochemical, small-molecule microarray, Alexa647-labelled CAII (AID 1122); details: CAII-A647 binding fluorescence, higher = more signal
# [16] = COS7 lysate on small-molecule microarray, probe aHis, 635 nm (AID 1123); details: COS7 cell lysate, fluorescence, higher = more signal;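 note: z-score combines 667nm fluorescence intensity with signal-to-noise per printed compound spot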
# [17] = compound binding in COS7 lysate, probe aLAP1, primary screen, cell lysate, small-molecule microarray (AID 1124); details: probe aLAP1, fluorescence, higher = more signal;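 note: lysate comes from COS7 cells expressing LAP1 and is applied at 0.3 µg/mL; score merges spot fluorescence near 667 nm with signal-to-noise over triplicate slides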
# [18] = tested on: Sam68 (KHDRBS1); test: Sam68 small-molecule binders, primary screen, biochemical, small-molecule microarray, 635 nm fluorescence (AID 1125); details: small-molecule microarray binding, higher = more signal;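 note: score merges 667 nm channel intensity with signal to noise over triplicate slides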
# [19] = tested on: Chordin-like protein 2 (CHRDL2); test: CHRDL2 small-molecule binders, primary screen, biochemical, small-molecule microarray, 635 nm fluorescence (AID 1126); details: small-molecule microarray binding, fluorescence 635 nm; higher = more signal;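 note: printed compound slides probed with Chrdl2 protein at 4 µg/mL for 1 h at 4 C; score merges 667 nm emission intensity with signal to noise over three replicate slides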
# [20] = target: Concanavalin-A (Canavalia ensiformis) (UniProt P02866); test: ConA small-molecule binders, primary screen, artefact control for SMM control protein annotation, biochemical, small-molecule microarray, Alexa647 label, 635 nm (AID 1127); details: ConA-A647 binding fluorescence, higher = more signal;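 note: z combines 667 nm emission intensity with signal-to-noise across three replicate slides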
# Sequence of Concanavalin-A (Canavalia ensiformis) (P02866 whole entry, looked up): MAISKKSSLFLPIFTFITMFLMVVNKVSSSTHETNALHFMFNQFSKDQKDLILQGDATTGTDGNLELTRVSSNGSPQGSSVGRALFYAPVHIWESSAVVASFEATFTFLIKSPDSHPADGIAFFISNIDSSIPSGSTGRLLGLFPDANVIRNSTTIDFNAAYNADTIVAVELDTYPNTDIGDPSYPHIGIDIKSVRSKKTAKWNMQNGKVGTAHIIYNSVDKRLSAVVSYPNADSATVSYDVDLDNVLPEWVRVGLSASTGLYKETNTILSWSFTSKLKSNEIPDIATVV
Structure (SMILES),composite z-score [1],z-score [2],composite z-score [3],composite z-score [4],composite z-score [5],composite z-score [6],composite z-score [7],composite z-score [8],composite z-score [9],composite z-score [10],composite z-score [11],composite Z-score [12],composite z-score [13],composite z-score [14],composite z-score [15],composite z-score [16],composite z-score [17],composite z-score [18],composite z-score [19],composite z-score [20]
CC(C)c1ccc(NN2C(C(O)Cc3ccccc3)C=CC3C(=O)N(c4ccccc4)C(=O)C32)cc1 (stereo not given),1.33,0.843,0.126,2.05,0.744,-0.0819,0.23,1.53,0.98,1.06,0.999,0.221 (inactive),0.428,0.0383,0.751,2.65,0.0643,1.31,-0.209,1.14
C=CCNC(=O)[C@@H]1[C@H]2C(=O)O[C@H](c3ccccc3)[C@H](c3ccccc3)N2[C@H](c2ccc(O)cc2)[C@@]12C(=O)Nc1ccc(C#CCC(C(=O)OC)C(=O)OC)cc12,1.31,-2.11,-0.0742,-0.0406,0.0221,-0.147,-0.2,0.187,0.411,0.388,0.0825,-0.136 (inactive),-0.0647,-0.0907,0.336,1.52,0.123,1.33,0.231,0.933
COCCOC(=O)N1C(=O)[C@@]2(c3cc(C#Cc4ccc(OC)cc4)ccc31)[C@H](c1ccc(OCCO)cc1)N1[C@H](c3ccccc3)[C@H](c3ccccc3)OC(=O)[C@H]1[C@@H]2C(=O)Nc1nc2ccccc2s1,1.34,-1.54,0.225,1.91,0.487,0.0017,1.52,0.0044,0.699,0.885,0.862,-0.436 (inactive),-0.0967,0.0402,0.309,1.3,0.176,1.29,-0.122,1.13
O=C1O[C@H](c2ccccc2)[C@H](c2ccccc2)N2[C@H]1[C@@H](C(=O)O)[C@]1(C(=O)Nc3ccc(C#CC4(O)CCCCCC4)cc31)[C@H]2c1ccc(O)cc1,0.628,-0.772,-0.114,0.277,0.431,-0.124,0.0611,-0.291,-0.0781,-0.0118,0.143,0.25 (inactive),-0.15,-0.0999,0.811,0.609,0.0189,0.553,0.224,0.437
O=C1NC(=O)C2C1C=CC(C(O)c1ccccn1)N2Nc1ccc(Cl)cc1Cl (stereo not given),0.553,0.812,0.0905,1.46,0.819,-0.16,0.171,0.383,0.422,-0.0671,1.02,0.222 (inactive),0.0773,0.0554,0.815,3.23,0.048,0.25,-0.44,0.786
O=C1OCCC/C=C\[C@H]2OC34C=CCN(c5ccc6ccccc6c5)C(=O)[C@H]3N(CCCO)C(=O)[C@@H]4C12 (stereo not given in full),-0.148,-0.0935,-0.548,-0.371,0.0048,-0.124,0.184,0.0014,-0.387,-0.766,-0.0327,-0.0549 (inactive),-0.299,-0.111,0.94,0.325,0.452,0.235,-1.08,-0.296
CCOC(=O)C1=CC[C@@H](c2ccccc2)N(S(=O)(=O)c2ccc(C)cc2)[C@H]1C=Cc1ccccc1,0.261,-1.83,-0.481,0.401,-0.401,0.127,-0.13,-0.5,0.381,0.621,0.725,0.206 (inactive),0.0372,-0.0569,0.707,1.03,0.827,0.602,-0.19,0.81
COc1ccc([Si](C)(C)[C@@H]2[C@@H](CCn3cc([C@H](O)c4ccccc4)nn3)O[C@]3(C(=O)N(Cc4cccc(N5C(=O)c6cccc7cccc5c67)c4)c4ccccc43)[C@H]2C)cc1,1.04,-2.89,-1.54,0.114,0.364,-0.232,-0.221,0.262,-0.364,0.0544,0.371,0.0425 (inactive),-0.157,-0.155,0.405,0.992,-0.64,0.173,-1.09,0.234
CC(CO)N1C(=O)[C@@H]2[C@H]3C(=O)OCC=C[C@H]3OC23C=CCN(c2ccc(Cl)cc2)C(=O)[C@@H]13 (stereo not given in full),-0.716,-0.205,-2.63,-0.669,-0.934,-0.178,1.71,-0.273,-1.67,-1.94,-1.68,-0.243 (inactive),-0.454,-0.161,0.935,-0.224,-0.191,-0.598,-2.12,-2.16
COCC(=C=CC[C@H](O)c1cccc(OCCO)c1)C[C@H](O)COCc1ccccc1,0.768,-0.754,-0.35,-0.238,-0.135,0.0037,0.191,-0.0863,1.58,-0.363,0.484,-0.141 (inactive),0.187,0.104,0.742,2.13,0.66,0.938,-0.227,-0.564
